# TRHR enhancer: qHTS for Small Molecule Agonists and Allosteric Enhancers of Human TRH Receptor: Primary Screen for Enhancers | AID 493056, 2011 | hit rate 0.66% among 360,000 | Thyrotropin-releasing hormone receptor (Homo sapiens), P34981 | TRHR cells, fluo-8 calcium fluorescence, EC20 TRH enhancement | enhancement, % at 2 µM; in the data active means enhancement above about 30%; further: 0% is about no effect
#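 Enhancer read-out: after compound pinning and an initial kinetic agonist-mode read, an EC20 of TRH (10 nM final) was injected and fluo-8 calcium signal (Ex 480/Em 530) followed at 1 s/cycle for 100 cycles in TRHR-expressing cells.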
# D1 ag: Allosteric Agonists of the Human D1 Dopamine Receptor: qHTS. hit rate 1% among 360,000. HEK293 T-REx D1 cells, calcium flux, agonist mode. activation, % at 2 µM. D(1A) dopamine receptor (Homo sapiens), P21728. AID 504660, 2011; further: 0% is about no effect
# Target sequence (P21728 whole entry, looked up): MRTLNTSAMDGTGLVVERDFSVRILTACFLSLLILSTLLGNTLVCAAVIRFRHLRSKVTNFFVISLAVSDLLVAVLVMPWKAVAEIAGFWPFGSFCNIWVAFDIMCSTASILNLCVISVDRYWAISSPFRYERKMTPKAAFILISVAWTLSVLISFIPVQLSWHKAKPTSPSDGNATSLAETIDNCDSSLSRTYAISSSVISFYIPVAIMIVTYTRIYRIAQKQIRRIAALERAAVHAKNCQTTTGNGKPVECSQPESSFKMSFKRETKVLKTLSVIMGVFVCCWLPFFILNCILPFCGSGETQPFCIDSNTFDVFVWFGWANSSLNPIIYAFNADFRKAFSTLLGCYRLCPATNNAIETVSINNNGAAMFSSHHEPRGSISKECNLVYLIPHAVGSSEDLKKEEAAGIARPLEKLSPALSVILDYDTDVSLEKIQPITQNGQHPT
#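 Inducible HEK293 T-REx D1 cells, force-coupled to calcium signalling, were plated at 4000 cells/well with tetracycline and held overnight at 30 C. After no-wash calcium dye loading, compound-evoked calcium rise over 180 s flagged agonists.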
# TRHR agonist: qHTS for Small Molecule Agonists and Allosteric Enhancers of Human TRH Receptor: Primary Screen for Agonists. TRHR cells, calcium flux fluo-8, FDSS agonist mode. activation, % at 2 µM. hit rate 0.18% among 360,000. AID 493084, 2011; further: 0% is about no effect
#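 Steps: seed TRHR cells overnight; add fluo-8 no-wash Ca dye, RT 30 min–1.5 h; record 10 s baseline; pin-transfer compounds; monitor fluorescence 1 cycle/s for the agonist window. Calcium increases flag candidate agonists.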
# D1 antag: Antagonist of Human D 1 Dopamine Receptor: qHTS; D(1A) dopamine receptor (Homo sapiens), P21728; HEK293 TREx D1 cells, calcium flux, dopamine EC80; active compounds read low; activity change, negative = inhibition, % at 10 µM; hit rate 3.2% among 360,000; AID 504652, 2011; in the data active means activity change below about -30%; further: on the % scale 0 is the no-effect control and ±100 the full control effect
#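 Compound effects on dopamine-evoked calcium signalling were measured in tetracycline-induced HEK293 Trex D1 cells. Dopamine at EC80 followed a 180 s compound pre-read, and fluorescence was tracked kinetically for 180 s more.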
# D1 PAM: Potentiators of Human D1 Dopamine Receptor: qHTS; D(1A) dopamine receptor (Homo sapiens), P21728; HEK293 TREx D1 cells, calcium flux, dopamine EC20 potentiation; potentiation, % at 10 µM; hit rate 0.036% among 360,000; in the data active means potentiation above about 30%; further: 0% is about no effect
# Starred values were filed as active, the others as inactive; · = no result shown. Shown are actives, neighbours in structure and some others; about 4.7% of the full set was active somewhere. Unless noted, no stated cut-off is given here; in the data, active means activation above about 30%; inactive means the rest.
SMILES,TRHR enhancer,D1 ag,TRHR agonist,D1 antag,D1 PAM
CCOC(=O)Cc1ccc(NC(=O)Nc2cc3c(cc2N2CCCCC2)n(C)c(=O)n3C)cc1,3,5,1,7,0
Cc1ccc(CN(C)C(=O)c2cc(Br)c(Br)s2)o1,25,1,0,-35*,-6
CCn1cnc2c(Nc3ccc(Cc4cccnc4)cc3)nc(C#N)nc21,-8,3,-1,-2,4
O=[N+]([O-])c1ccc(O)c(C2=NNC(c3ccccc3F)C2)c1 (centres undefined),-3,14,1,-33*,0
CC(C(=O)Nc1ccccc1F)N1CCN(C)CC1 (centres undefined),30*,1,-1,-16,-3
COc1ccc(N2CCN(CCCNC(=O)C3COc4ccccc4C3)CC2)cc1 (centres undefined),8,13,0,-19,-1
COc1ccc(NS(=O)(=O)c2cc(-c3onc(C)c3C)ccc2C)c(OC)c1,13,1,0,7,2
COc1ccc2[nH]c(C(=O)N3CCNCC3)cc2c1OC,5,2,0,-41*,-4
Cc1cccc(C)c1NC(=O)N1CC=CCC1,-5,2,0,0,4
Cc1ccc(S(=O)(=O)N2c3ccccc3OCC2C(C)(C)C)cc1 (centres undefined),-6,1,0,0,-6
COc1cc(NC(=O)CCc2c(C)nc3cc(-c4ccccc4)nn3c2C)cc(OC)c1OC,5,-1,0,0,-5
Cc1ccc(NC(=O)c2ccc3oc(=O)c(S(=O)(=O)c4ccccc4)cc3c2)cc1C,-4,0,0,-2,0
COCCn1c(-c2ccc(Br)cc2)csc1=Nc1cccnc1,-9,4,-1,-34*,-7
COCCNc1nc(-c2cc(C)n(CCc3ccc(OC)cc3)c2C)cs1,-4,1,1,-7,-3
CCOC(=O)Cc1csc(NC(=O)Cc2ccccc2[N+](=O)[O-])n1,-1,-3,-1,-6,-8
CC(C)CCn1c(-c2nonc2N)nc2ccccc21,4,2,1,-33*,-5
C[N+](C)(C)CCCCCCC(=O)/C=N/O,-4,2,0,4,-1
CC(CC(=O)N1CCN(c2ccccc2F)CC1)c1ccccc1 (centres undefined),-3,4,0,-32*,2
O=S1(=O)N=C(Nc2cccc(C(F)(F)F)c2)c2ccccc21,5,13,1,-5,-5
CCN1CCN(c2nc3c(C)cccn3c(=O)c2/C=C(\C#N)S(=O)(=O)c2ccccc2)CC1,11,2,1,-13,-5
Cc1occc1C(=O)Nc1nnc(C(F)(F)F)s1,-10,9,2,-30*,1
CCN(C(=O)c1cc(S(=O)(=O)N2CCCCC2)c[nH]1)c1ccc(OC)cc1,7,0,-1,-1,-3
Cc1nn2c(CN(C(=O)COc3ccccc3)c3ccccc3)nnc2c2ccccc12,40*,2,2,0,2
CCOC(=O)N1CCC(NC(=O)c2cc3c(-c4cccc(OC)c4)nn(C)c3s2)CC1,2,3,-1,-43*,-1
CSc1nnc(N2C(=O)C(O)=C(C(=O)c3ccco3)C2c2ccccc2F)s1 (centres undefined),3,98*,23,-1,2
SMILES,TRHR enhancer,D1 ag,TRHR agonist,D1 antag,D1 PAM
Cc1ccc(-n2nnc(-c3nsc(NC(=O)c4ccc(C)c(C)c4)n3)c2C)cc1,17,3,1,8,4
CCOC(=O)c1ccc(NC(=O)Nc2ccc(F)cc2)cc1,2,21,2,-29,-6
COc1ccccc1CCNC(=O)Cn1ccc2cc(S(=O)(=O)N3CCCC3)ccc21,-12,7,0,-31*,-9
O=C(/C=C/c1cccc([N+](=O)[O-])c1)Nc1ccc(NC(=O)c2cccs2)cc1,-22,-1,2,-78*,-24
O=C(Nc1ncc(Cc2ccc(SC(F)F)cc2)s1)c1ccc(OC(F)F)cc1,-4,35*,3,-16,-7
C[C@@]12C(=O)Nc3ccccc3C(=O)N1[C@H]1c3cc(Br)ccc3OC[C@@H]1[C@@H]2c1ccccc1,-2,5,0,-2,1
Cc1cccc(-c2nc3ccccc3c(=O)[nH]2)c1,4,0,0,-30*,10
COc1ccc(CNC(=O)Cn2c(=O)oc3cc(S(=O)(=O)N4CCCCCC4)ccc32)cc1,-2,10,0,-16,-5
CCN1CCN(C(=S)Nc2ccc3nc4n(c(=O)c3c2)CCCCC4)CC1,0,36*,0,-2,-4
Cc1[nH][nH]c(=O)c1C(c1ccc(-c2ccc(Cl)cc2Cl)o1)c1c(C)[nH][nH]c1=O,10,55*,0,-1,-2
Cc1cn(C)c(CC(=O)Nc2cccc(C#N)c2)c1C(=O)O,32*,0,0,-14,-2
Cc1cc(NC(=O)c2cnn(-c3ccccc3)c2-n2cccc2)ccc1Br,0,10,-2,-1,-1
Cc1cccc(NC(=S)NC2CC3CCCC(C2)N3CC(C)C)c1 (centres undefined),-2,10,-1,-59*,-9
CC(C)(C)c1ccc(C(=O)OC/C(O)=C(\C#N)c2nc3ccccc3s2)cc1,-3,10,1,-75*,-10
CC(=O)c1ccc(NC(=O)C2=CC(c3ccc(C)cc3)=NS(=O)(=O)N2C)cc1,-2,1,0,-46*,-1
Cc1ccc(Sc2ccc(N3CCC(C(=O)Nc4cc(C)cc(C)c4)CC3)nn2)cc1,12,-1,0,-48*,6
COc1ccc(C(=O)C(OC(=O)c2ccc(C)c(NC(C)=O)c2)c2ccccc2)cc1 (centres undefined),14,1,2,2,6
COc1ccccc1NS(=O)(=O)c1ccc(C(=O)N2CCCC(C(F)(F)F)C2)cc1 (centres undefined),-9,17,-1,4,0
c1ccc2[nH]c(CSc3nc4ccccc4o3)nc2c1,8,33*,0,-3,-3
CN1CCN(S(=O)(=O)c2ccc(N(C)Cc3ccc(OC(F)F)cc3)c([N+](=O)[O-])c2)CC1,-5,11,1,-39*,-6
